High-throughput results as filed in PubChem BioAssay.
Shown are actives, neighbours in structure and some others; about 3.5% of the full set was active somewhere.
Autofluor counter: flagged as autofluorescent in microsphere protease counterscreen; compound autofluorescence counterscreen, microsphere flow cytometry; stronger effect = higher value; actives 3.1% (n = 360,000); AID 624483; fluorescence intensity (test concentration not listed); in the data active means fluorescence intensity above about 16000; inconclusive means no clear call, values can overlap the other calls
3CLpro inhibitor: SARS-CoV 3CLpro protease inhibition; recombinant SARS-CoV 3CLpro, quenched FRET peptide cleavage; AID 1706; inhibition, % at 6 µM; actives 0.14% (n = 290,000); P0C6X7; in the data active means inhibition above about 12%
BoNT F protease: BoNT F light chain protease inhibition. AID 588497. actives 0.22% (n = 360,000). inhibition, % at 10 µM. Multiplex microsphere protease cleavage assay, flow cytometry; in the data active means inhibition above about 35%, passing the limit was not always enough; inconclusive means no clear call, values can overlap the other calls; further: plate controls were buffer without enzyme for full effect and enzyme alone for no effect
Anthrax LF prot: anthrax lethal factor protease inhibition. AID 588501. actives 0.12% (n = 360,000). P15917. inhibition, % at 10 µM. multiplex microsphere protease cleavage assay, LF; further: plate controls were buffer without enzyme for full effect and enzyme alone for no effect
BoNT-A LC inh2: blocks Botulinum neurotoxin A light chain protease. inhibition, % at 10 µM. multiplex microsphere protease substrate cleavage, flow cytometry. actives 0.17% (n = 360,000); further: plate controls were buffer without enzyme for full effect and enzyme alone for no effect
Active calls of the source: *; u = inconclusive; x = no result shown. Unless noted, no stated cut-off is given here; in the data, active means inhibition above about 30%; inconclusive means no clear call, values can overlap the other calls; inactive means below that.

SMILES | Autofluor counter | 3CLpro inhibitor | BoNT F protease | Anthrax LF prot | BoNT-A LC inh2
O=C(CN(C(=O)Cn1nnc(-c2ccccc2F)n1)c1cccc2c1CCCC2)NCc1ccccc1 | u | 3 | u | -12 | u
O=C(Nc1cccc(Oc2ccccc2)c1)C1Cc2c(-c3ccco3)ccnc2O1 (configuration not stated) | 3261 | x | -6 | -9 | 0
CC1CCN(S(=O)(=O)c2ccc(-c3nnc(SCc4cccnc4)o3)cc2)CC1 | 23932* | -8 | -3 | -2 | -1
COC(=O)C1=C(C)N(Cc2cccnc2)C(=O)C1 | 22058* | 3 | 6 | 1 | 2
CC(=O)C12CCCCC1CC1C3CC(C)C4(O)CC(=O)CCC4(C)C3CCC12C (configuration not stated) | 3351 | 0 | 35* | 10 | 1
O=C(c1ccccc1)c1ccccc1C(=O)c1ccccc1 | 3279 | 1 | -37 | 4 | -8
CCn1ccnc1[C@@H]1C[C@H]2CN(c3ccccc3OC)C(=O)[C@]23CCCN13 | 4066 | 3 | -1 | -5 | 0
COc1cc(Br)cc2cc(C(=O)N3CCN(c4ccccn4)CC3)c(=O)oc12 | 23664* | 2 | -1 | 0 | -1
CCC(=O)Nc1ccccc1C(=O)OCC(=O)c1ccc2ccccc2c1 | 23453* | 3 | -1 | -4 | -1
O=C1CN(C(=O)COC(=O)c2oc3ccccc3c2COc2ccccc2)c2ccccc2N1 | 22869* | 4 | -4 | -2 | -1
COC(=O)C1=C(c2ccc(OC)c(OC)c2)C[C@@H]2CC[C@H]1N2C(=O)N1CCC(O)CC1 | 3903 | x | 4 | 1 | 0
CCc1ccc2nc3sc(C(=O)N4CCc5ccccc54)c(N)c3cc2c1 | x | -13 | x | x | x
CN1C=CC=C/C1=C1\SC(=S)N(C2CCCCC2)C1=O | 21024* | 4 | 3 | -4 | u
O=C1CSC(=Nc2cc(Cl)ccc2Cl)N1 | 22505* | -4 | 2 | 2 | 4
Cc1c(NC(=S)/C=C2\N(C)c3ccccc3C2(C)C)c(=O)n(-c2ccccc2)n1C | 19375* | 5 | 7 | -4 | 4
CCN(c1ccc(OC)cc1)S(=O)(=O)c1ccc2c(c1)CCN2C(=O)CCC(=O)O | 16864* | 2 | -5 | -2 | -3
CCn1c(NC(=O)c2cccs2)c(-c2cccs2)c(=O)c2ccccc21 | 20705* | -8 | 4 | 1 | u
CC(C)(C)N(Cc1ccccc1)C(=O)CSc1nnc(CNc2ccc(F)cc2)o1 | 17024* | 5 | 13 | -10 | 10
COC(=O)c1ccccc1NC(=O)CSc1nnc(Cc2ccc(Cl)cc2)o1 | 19277* | -1 | 11 | -23 | 6
Cc1noc(NS(=O)(=O)c2ccc(NC(=O)c3ccoc3C)cc2)c1C | 6406 | -1 | 1 | -3 | 0
CN1CCN(c2ccc(CNC(=O)c3ccc(-c4ccnn4C)c4ccoc34)cc2)CC1 | 2961 | x | -13 | 0 | 0
COc1ccc(C2C3=C(CCCC3=O)Nc3c(-c4ccccc4)c(C)nn32)cc1 (configuration not stated) | 22999* | 0 | -4 | 1 | -1
O=C(NCCO)c1ccc(-c2nnc(Nc3ccc(O)cc3)c3ccccc23)cc1 | 3456 | -1 | -8 | 8 | 0
CCOC(=O)CCC(NC(=O)CCCCCCCCC(=O)NC(CCC(=O)OCC)C(=O)OCC)C(=O)OCC (configuration not stated) | 2464 | -3 | -4 | 0 | 0
COc1cc(CNn2nnnc2N)cc(Br)c1OCC(=O)NC(C)(C)C | 5781 | 5 | -8 | 3 | -1
SMILES | Autofluor counter | 3CLpro inhibitor | BoNT F protease | Anthrax LF prot | BoNT-A LC inh2
CCCc1nc2cc(C)c(Br)c(C)n2c1Cc1ccsc1 | 6214 | x | -7 | 2 | 1
Cc1ccc2nc(CSc3nnc(-c4ccco4)o3)cc(=O)n2c1 | 5877 | -2 | -5 | -5 | 0
O=C(O)c1nc(N2CCCC2)ncc1Cl | 19947* | 7 | 10 | -8 | 7
Cc1cc(C)nc(N2CCCC(C(=O)NC(C)C)C2)n1 (configuration not stated) | 4309 | -3 | -2 | -5 | 0
Brc1ccc(Cn2c(-c3cncs3)nc3ccccc32)cc1 | 10760 | 5 | -9 | 5 | -1
Oc1ccc(C2N=C(c3ccccc3)NC(c3ccccc3)=N2)cc1 | 10069 | 0 | -2 | 0 | -1
COc1ccc(NC(=O)CN2CCN(S(=O)(=O)c3ccc(Cl)cc3)CC2)cc1 | 22877* | -2 | -3 | 0 | -2
Cc1cc2c(c(SCC(=O)N(C)c3ccccc3)n1)C(=O)OC2 | 4182 | 4 | 22 | -2 | 1
CCCc1cc(C(N)=O)c(NC(=O)c2ccco2)s1 | 16987* | 0 | -4 | -1 | -2
